Measurements taken from PubChem BioAssay (NCATS).
Inconclusive results are not listed. The source made the active and inactive calls. Calls come from the whole dose curve; as a rule, active = well fitted cell-killing curve with a large enough effect; inconclusive = small, poorly fitted or top-dose-only effect, or effect the other way; inactive = no such curve, though single readings can be large or run the other way.

experiment: Quantitative High-Throughput drug screen in 47 multiple myeloma cell lines against the NCATS MIPE library collection: H1112_PLB cell viability assay (AID 1918967; note: nearly all actives have a fitted effect of over 30% in size); conditions: H1112 myeloma cells viability, ATP luminescence, 48 h; series mostly up to 45.8 µM
Outline: (§1)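 Approved and investigational drugs from MIPE 4.0 were added by pin tool to 500 cells per well. After 48 hours at 37C, ATP-based CellTiter-Glo luminescence indicated remaining viability.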
Potency is the fitted concentration of half-maximal effect.

Row | Compound | Potency
1 | C[C@@]12O[C@@H](C[C@]1(O)CO)n1c3ccccc3c3c4c(c5c6ccccc6n2c5c31)CNC4=O | 1480 nM (active)
2 | Cn1c(CNc2ccc(C(=N)N)cc2)nc2cc(C(=O)N(CCC(=O)O)c3ccccn3)ccc21 | inactive
3 | CN1CC[C@@H](c2c(O)cc(O)c3c(=O)cc(-c4ccccc4Cl)oc23)[C@@H](O)C1 | 132 nM (active)
4 | Nc1nccc(Oc2ccc(NC(=O)c3c[nH]cc(-c4ccc(F)cc4)c3=O)cc2F)c1Cl | 20900 nM (active)
5 | CNC(=O)c1c(F)cccc1Nc1nc(Nc2cc3c(cc2OC)CCN3C(=O)CN(C)C)nc2[nH]ccc12 | 1870 nM (active)
6 | Cc1nc(Nc2n[nH]c3c2CN(C(=O)N[C@H](CN(C)C)c2ccccc2)C3(C)C)c2sccc2n1 | 1660 nM (active)
7 | Cc1cn2c(-c3cn[nH]c3)cnc2c(Nc2ccc(C(=O)N3CCNCC3)cc2F)n1 | 20900 nM (active)
8 | COc1cc(=C2C=c3ccccc3=N2)[nH]c1=Cc1[nH]c(C)cc1C | 5900 nM (active)
9 | CC[C@H]1CN2CCc3cc(OC)c(OC)cc3[C@H]2C[C@@H]1C[C@@H]1NCCc2cc(OC)c(OC)cc21 | 264 nM (active)
10 | OCc1ccc(-c2ccc(-c3ccc(CO)s3)o2)s1 | 16600 nM (active)
11 | Cn1cc(-c2[nH]c3cc(NC(=O)[C@H](N)C4CCCCC4)cc4c3c2C=NNC4=O)cn1 | 935 nM (active)
12 | Nc1nc(Nc2ccc(S(N)(=O)=O)cc2)nn1C(=O)c1c(F)cccc1F | 8330 nM (active)
13 | COc1cccc2nc(-c3cccs3)nc(NN3C(=O)C=C(C)C3=O)c12 | 1180 nM (active)
14 | O=C(NCCCNc1nc(Nc2cccc(NC(=O)N3CCCC3)c2)ncc1I)c1cccs1 | 9350 nM (active)
15 | CC(C)(C)OC(=O)Nc1ccc(-c2cc(C(=O)NCCCCCCC(=O)NO)no2)cc1 | 3720 nM (active)
16 | C=CCn1c(=O)c2cnc(Nc3ccc(N4CCN(C)CC4)cc3)nc2n1-c1cccc(C(C)(C)O)n1 | 469 nM (active)
17 | CNC(=O)c1cc(Oc2ccc(NC(=O)Nc3cc(C(C)(C)C)nn3-c3ccc4ncccc4c3)c(F)c2)ccn1 | 4180 nM (active)

Row | Compound | Potency
18 | O=C(O)C1(Cc2cccc(Nc3nccs3)n2)CCC(Oc2cccc(Cl)c2F)CC1 (configuration not stated) | inactive
19 | COc1cc(C(=O)NS(=O)(=O)c2ccccc2C)ccc1Cc1cn(C)c2ccc(NC(=O)OC3CCCC3)cc12 | 20900 nM (active)
20 | O=C(Nc1cn[nH]c1-c1nc2ccc(CN3CCOCC3)cc2[nH]1)NC1CC1 | 3320 nM (active)
21 | CCOc1ccccc1OCCNC(C)Cc1ccc(OC)c(S(N)(=O)=O)c1 (configuration not stated) | inactive
22 | COC(=O)Nc1ccc(-c2nc(N3CCOCC3)c3cnn(C4CCN(Cc5cccnc5)CC4)c3n2)cc1 | 26400 nM (active)
23 | Cc1[nH]c2ccccc2c1CCNCc1ccc(C=CC(=O)NO)cc1 | 105 nM (active)
24 | C[C@@H]1COC(Nc2ccc3ncnc(Nc4ccc(OCc5nccs5)c(Cl)c4)c3c2)=N1 | 1320 nM (active)
25 | COC(=O)[C@]12CCC(C)(C)C[C@@H]1[C@@H]1C(=O)C=C3[C@@]4(C)C=C(C#N)C(=O)C(C)(C)[C@@H]4CC[C@@]3(C)[C@]1(C)CC2 | 418 nM (active)
26 | Cc1cc(CN2CCN(c3c(Br)cnc4nc(-c5ccc(N6CCN(C)CC6)cc5)[nH]c34)CC2)no1 | 10500 nM (active)
27 | CCCCN1CCC(CNC(=O)c2c3n(c4ccccc24)CCCO3)CC1 | 9350 nM (active)
28 | Cc1c(CN2CCN(S(C)(=O)=O)CC2)sc2c(N3CCOCC3)nc(-c3cnc(N)nc3)nc12 | 1180 nM (active)
29 | CN1CCN(c2ccc3nc(-c4c(N)c5c(F)cccc5[nH]c4=O)[nH]c3c2)CC1 | 7430 nM (active)
30 | COc1cc2c(Oc3ccc4[nH]c(C)cc4c3F)ncnc2cc1OCCCN1CCCC1 | 8330 nM (active)
31 | O=c1[nH]nc(Sc2ncc([N+](=O)[O-])s2)n1-c1ccc2c(c1)OCCO2 | 2640 nM (active)
32 | CC=C1NC(=O)[C@H]2CSSCCC=C[C@H](CC(=O)N[C@H](C(C)C)C(=O)N2)OC(=O)[C@H](C(C)C)NC1=O | 37.2 nM (active)
33 | CCC[C@H](NC(=O)C(C#N)=Cc1cccc(Br)n1)c1ccccc1 | 2350 nM (active)

experiment: Quantitative High-Throughput drug screen in 47 multiple myeloma cell lines against the NCATS MIPE library collection: Karpas25_ECACC cell viability assay (AID 1918968; note: nearly all actives have a fitted effect of over 35% in size); conditions: Karpas25 myeloma viability, CellTiter-Glo ATP, 48 h; series mostly up to 45.8 µM
Outline: as §1

Row | Compound | Potency
34 | CN1CC[C@@H](c2c(O)cc(O)c3c(=O)cc(-c4ccccc4Cl)oc23)[C@@H](O)C1 | 83.3 nM (active)
35 | Nc1nccc(Oc2ccc(NC(=O)c3c[nH]cc(-c4ccc(F)cc4)c3=O)cc2F)c1Cl | 16600 nM (active)
36 | Cc1nc(Nc2n[nH]c3c2CN(C(=O)N[C@H](CN(C)C)c2ccccc2)C3(C)C)c2sccc2n1 | 526 nM (active)
37 | COc1cc(=C2C=c3ccccc3=N2)[nH]c1=Cc1[nH]c(C)cc1C | 743 nM (active)
38 | CC[C@H]1CN2CCc3cc(OC)c(OC)cc3[C@H]2C[C@@H]1C[C@@H]1NCCc2cc(OC)c(OC)cc21 | 118 nM (active)
39 | Nc1nc(Nc2ccc(S(N)(=O)=O)cc2)nn1C(=O)c1c(F)cccc1F | 6620 nM (active)
40 | COc1cccc2nc(-c3cccs3)nc(NN3C(=O)C=C(C)C3=O)c12 | 26.4 nM (active)
41 | O=C(NCCCNc1nc(Nc2cccc(NC(=O)N3CCCC3)c2)ncc1I)c1cccs1 | 5260 nM (active)
42 | CC(C)(C)OC(=O)Nc1ccc(-c2cc(C(=O)NCCCCCCC(=O)NO)no2)cc1 | 935 nM (active)
43 | C=CCn1c(=O)c2cnc(Nc3ccc(N4CCN(C)CC4)cc3)nc2n1-c1cccc(C(C)(C)O)n1 | 332 nM (active)
44 | CNC(=O)c1cc(Oc2ccc(NC(=O)Nc3cc(C(C)(C)C)nn3-c3ccc4ncccc4c3)c(F)c2)ccn1 | 6620 nM (active)
45 | COc1cc(C(=O)NS(=O)(=O)c2ccccc2C)ccc1Cc1cn(C)c2ccc(NC(=O)OC3CCCC3)cc12 | 8330 nM (active)
46 | O=C(Nc1cn[nH]c1-c1nc2ccc(CN3CCOCC3)cc2[nH]1)NC1CC1 | 1870 nM (active)
47 | COC(=O)Nc1ccc(-c2nc(N3CCOCC3)c3cnn(C4CCN(Cc5cccnc5)CC4)c3n2)cc1 | 118 nM (active)
48 | Cc1[nH]c2ccccc2c1CCNCc1ccc(C=CC(=O)NO)cc1 | 20.9 nM (active)
49 | C[C@@H]1COC(Nc2ccc3ncnc(Nc4ccc(OCc5nccs5)c(Cl)c4)c3c2)=N1 | 2640 nM (active)
50 | CCCCCCCCCC(=O)N[C@@H](Cc1c[nH]c2ccccc12)C(=O)N[C@H](CC(N)=O)C(=O)N[C@@H](CC(=O)O)C(=O)N[C@@H]1C(=O)NCC(=O)N[C@@H](CCCN)C(=O)N[C@@H](CC(=O)O)C(=O)N[C@H](C)C(=O)N[C@@H](CC(=O)O)C(=O)NCC(=O)N[C@H](CO)C(=O)N[C@@H]([C@@H](C)CC(=O)O)C(=O)N[C@@H](CC(=O)c2ccccc2N)C(=O)O[C@@H]1C | inactive
51 | Cc1cc(CN2CCN(c3c(Br)cnc4nc(-c5ccc(N6CCN(C)CC6)cc5)[nH]c34)CC2)no1 | 3320 nM (active)
52 | NC1(Cc2ccc(Cl)cc2)CCN(c2ncnc3[nH]ccc23)CC1 | 1870 nM (active)
53 | Cc1c(CN2CCN(S(C)(=O)=O)CC2)sc2c(N3CCOCC3)nc(-c3cnc(N)nc3)nc12 | 18.7 nM (active)
54 | CN1CCN(c2ccc3nc(-c4c(N)c5c(F)cccc5[nH]c4=O)[nH]c3c2)CC1 | 2640 nM (active)
55 | O=c1[nH]nc(Sc2ncc([N+](=O)[O-])s2)n1-c1ccc2c(c1)OCCO2 | 1320 nM (active)
56 | CC=C1NC(=O)[C@H]2CSSCCC=C[C@H](CC(=O)N[C@H](C(C)C)C(=O)N2)OC(=O)[C@H](C(C)C)NC1=O | 14.8 nM (active)
57 | CCC[C@H](NC(=O)C(C#N)=Cc1cccc(Br)n1)c1ccccc1 | 1480 nM (active)
